{"source": "PubChem BioAssay (NCI)", "note": "Compounds without any hit were thinned out: in the full panel of roughly 83,000, 20% have a hit.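 Step 1: grow cells in 96-well plates. Step 2: add test compound at a single concentration. Step 3: incubate 48 h. Step 4: record percent growth.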 Values without a mark were called inactive. Activity calls are given as the source filed them. How the source made its calls: active means growth percent below 10; inactive means the rest.", "data": [{"tested_on": "HL-60(TB) leukemia", "assay": "NCI-60 one-dose screen, 48 h (100 = growth as untreated, 0 = no growth, -100 = all killed)", "settings": "10 µM unless noted", "values": [{"smiles": "Cc1ccc(Oc2nc3ccccc3cc2-c2nnc(Cn3c(COc4ccccc4)nc4ccccc43)o2)cc1", "growth": "-18.2% (active)"}, {"smiles": "Cc1ccc(C)c(NC(=O)c2sc3c(=O)[nH]cnc3c2C)c1", "growth": "65.4%"}, {"smiles": "COc1cc2nc(N3CCCC3)nc(NCC3CCCCC3)c2cc1OC", "growth": "-57.2% (active)"}, {"smiles": "NS(=O)(=O)c1ccc(Cn2c(SCC(=O)N/N=C/c3ccccc3O)nc3ccccc3c2=O)cc1", "growth": "40.9%"}, {"smiles": "C=CCOc1ccc2c(c1)CC[C@@H]1[C@@H]2CC[C@]2(C)C(=O)/C(=N/O)C[C@@H]12", "growth": "-28.4% (active)"}, {"smiles": "COc1ccc(-c2cscc2N)cc1", "growth": "18.7% [100 µM]"}, {"smiles": "COc1ccc(-c2conc2-c2ccccc2)cc1", "growth": "15.1%"}, {"smiles": "O=S(=O)(NCCNc1cc(-c2cn(-c3ccccc3)nc2-c2cccc(O)c2)ccn1)c1ccccc1", "growth": "33.9%"}, {"smiles": "CC1=C(NCCN2CCCC2)C(=O)c2c(OCc3cccc(Cl)c3)cccc2C1=O", "growth": "94.1%"}, {"smiles": "O=C1COCCN1c1ccc(NCc2cn(C(=O)c3ccc(Cl)cc3)c3ccccc23)cc1", "growth": "90.6%"}, {"smiles": "COc1ccc(-c2cn[nH]c2-c2cc(OC)c3c(c2)OCCO3)cc1", "growth": "-33.2% (active)"}, {"smiles": "O=S(=O)(NCCNc1cc(-c2cn(-c3ccccc3)nc2-c2cccc(O)c2)ccn1)c1ccc(F)cc1", "growth": "6.88% (active)"}, {"smiles": "COc1ccc(-c2nc(-c3ccccc3)c(-c3ccccc3)[nH]2)cc1OC1CCCC1", "growth": "83.1%"}, {"smiles": "N#C/C(=C\\c1ccc(-c2cccc(Cl)c2)o1)C(=O)Nc1ncc(Cc2ccc(Cl)cc2)s1", "growth": "83.9%"}, {"smiles": "CC1NC(=S)NC(=O)/C1=C/c1cc(=O)oc2c1ccc1ccccc12", "note": "(stereo not given)", "growth": "102%"}, {"smiles": "CCC(=O)Oc1cc(Cl)c(Cl)cc1Cl", "growth": "106%"}, {"smiles": "C#Cc1ccc(NC(=O)Cc2ccc(/C=C/C(=O)c3nccn3C)cc2)cc1", "growth": "16.5%"}, {"smiles": "COc1cc(-c2n/c(=C\\c3c(O)[nH]c4cc(Cl)ccc34)cc3c2=Nc2ccccc2-3)cc(OC)c1OC", "growth": "89.6%"}, {"smiles": "COc1ccc(-c2csc(NC(=O)c3cc(O)c(O)c(O)c3)n2)cc1", "growth": "62.4%"}, {"smiles": "Cc1cc(-c2nnc(/C=C/c3ccc4c(c3)OCO4)o2)n[nH]1", "growth": "10.6%"}, {"smiles": "COc1cc(OC)cc(-c2n/c(=C\\c3c(O)[nH]c4ccc(Cl)cc34)cc3c2=Nc2ccccc2-3)c1", "growth": "90.2%"}, {"smiles": "CCOC(=O)/C(C#N)=C(\\C)CCc1ccccc1", "growth": "239%"}, {"smiles": "Cn1cc(-c2cnn3c(N)c(Br)c([C@@H]4CCCNC4)nc23)cn1", "growth": "21.2%"}, {"smiles": "CCN(CC)c1ccc(/C=N/NC(=O)C[N+](C)(C)C)cc1", "growth": "35.5%"}, {"smiles": "CCOC(=O)c1sc2ncnc(Nc3ccc4c(cnn4C(=O)Nc4ccccc4)c3)c2c1C", "growth": "90.9%"}, {"smiles": "COc1cc(OCc2cccc(-c3ccc(C(O)c4nccs4)cc3)c2C)cc(OC)c1C=O", "note": "(stereo not given)", "growth": "43.5%"}, {"smiles": "COc1ccc2nc(-c3ccc(-c4noc(-c5ccc(Cl)cc5)n4)cc3)[nH]c2c1", "growth": "104%"}, {"smiles": "COc1cnc2c(c1)C(=O)c1c-2n(CCCN2CCC(O)CC2)c(=O)c2cc(Cl)ccc12", "growth": "-35.9% (active)"}, {"smiles": "Cn1cc(-c2nn3cc(-c4cccs4)nc3s2)c2cc(F)ccc21", "growth": "3.45% (active)"}, {"smiles": "O=C1C(=O)c2c(nc3ccc(Br)cn23)-c2ccccc21", "growth": "-58.2% (active)"}, {"smiles": "Cc1cc2c(-c3nc4ccccn4c3NC3CCCCC3)c(O)c(O)cc2c(O)c1-c1c(C)cc2c(-c3nc4ccccn4c3NC3CCCCC3)c(O)c(O)cc2c1O", "growth": "29.1%"}, {"smiles": "CN1C(=O)C(C2=NNC(c3ccccc3C(=O)O)C2)C(=O)N(C)C1=O", "note": "(stereo not given)", "growth": "95.5%"}, {"smiles": "O=C(NCCCO)c1cc(Cl)ccc1O", "growth": "-13.5% (active)"}, {"smiles": "O=C(Nc1cccc(-n2ccc3c(NC(=O)c4ccccc4)nccc32)c1)Nc1cc(C(F)(F)F)cc(C(F)(F)F)c1", "growth": "-17.6% (active)"}, {"smiles": "C/C(=C\\c1csc(C)n1)[C@@H]1C[C@@H]2O[C@]2(C)CCC[C@H](C)[C@H](O)[C@@H](C)C(=O)C(C)(C)[C@@H](O)CC(=O)N1", "growth": "0.771% (active)"}, {"smiles": "CNC(=S)NC(C)(C)C", "growth": "92.6%"}, {"smiles": "Cc1c2ccccc2nc2cc3c(cc12)[C@H]1CC[C@]2(C)C(=O)CC[C@H]2[C@@H]1CC3", "growth": "97.1%"}, {"smiles": "COc1cccc(-c2nn(-c3ccccc3)cc2-c2ccnc(NCCCNS(=O)(=O)c3ccccc3)c2)c1", "growth": "16%"}, {"smiles": "CC(C)[C@H]1CCC2=C3CC[C@]45OC(=O)[C@@]6(CCC(C)(C)C[C@H]64)CC[C@@]5(C)[C@]3(C)CC[C@@]21C", "growth": "3.99% [100 µM] (active)"}, {"smiles": "COc1ccccc1/C=N\\Nc1ccc([N+](=O)[O-])cn1", "growth": "89.5%"}]}]}
